# Experimental data: PubChem BioAssay (NCI)
# Compounds without any hit were thinned out: in the full panel of roughly 83,000, 20% have a hit.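 96-well plates, one dose, 48 hours. Percent growth reported; active if below 10.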 Unmarked numbers belong to inactive results. Activity calls are given as the source filed them.
# Experiments:
# Test in all cases: NCI-60 one-dose screen, 48 h (100 = growth as untreated, 0 = no growth, -100 = all killed)
# Conditions in all cases: 10 µM
# OVCAR-8 ovarian = system: OVCAR-8 ovarian
# OVCAR-5 ovarian = system: OVCAR-5 ovarian
# OVCAR-4 ovarian = system: OVCAR-4 ovarian
# SK-OV-3 ovarian = system: SK-OV-3 ovarian
# IGROV1 ovarian = system: IGROV1 ovarian
# OVCAR-3 ovarian = system: OVCAR-3 ovarian
# HS 578T breast = system: HS 578T breast
# NCI/ADR-RES ovarian = system: NCI/ADR-RES ovarian
# T-47D breast = system: T-47D breast
# BT-549 breast = system: BT-549 breast
# MDA-MB-435 melanoma = system: MDA-MB-435 melanoma
# SW-620 colon = system: SW-620 colon
# MCF7 breast = system: MCF7 breast
# HCT-116 colon = system: HCT-116 colon
# HCC-2998 colon = system: HCC-2998 colon
# KM12 colon = system: KM12 colon
SMILES,growth (OVCAR-8 ovarian),growth (OVCAR-5 ovarian),growth (OVCAR-4 ovarian),growth (SK-OV-3 ovarian),growth (IGROV1 ovarian),growth (OVCAR-3 ovarian),growth (HS 578T breast),growth (NCI/ADR-RES ovarian),growth (T-47D breast),growth (BT-549 breast),growth (MDA-MB-435 melanoma),growth (SW-620 colon),growth (MCF7 breast),growth (HCT-116 colon),growth (HCC-2998 colon),growth (KM12 colon)
Nc1c(C(=O)Nc2cccc3ccccc23)sc2nc3c(cc12)C(=O)CCC3,21%,40.3%,47.7%,5.64% (active),23.7%,-26.7% (active),14.2%,2.15% (active),47.5%,57%,-37.3% (active),21.3%,13.6%,17.5%,11.9%,25.9%
Nc1nc(-c2ccccc2Cl)cc(-c2ccc(Cl)cc2Cl)n1,71.2%,96.2%,79.6%,93%,74.7%,85.2%,61.9%,79.8%,63.7%,75.3%,0.0733% (active),39%,45.7%,33%,83.6%,53.8%
COc1cc(NC(=O)CSc2nc3ccccc3c(=O)n2CCc2ccccc2)cc(OC)c1OC,30%,65.9%,53.8%,-37.5% (active),8.76% (active),-30.6% (active),36.6%,36.5%,-1.62% (active),-4.65% (active),,48.6%,51%,-0.608% (active),35%,7.82% (active)
CCOC(=O)N/N=C\C(C)=N\NC(=O)OCC,99%,100%,102%,98.7%,108%,106%,115%,97.9%,99.9%,99.8%,,99%,99.5%,104%,111%,102%
CN1c2ccccc2[C@]2(Cc3ccccc3)Cc3ccccc3N[C@H]12,106%,93.8%,91%,122%,88.8%,120%,110%,107%,109%,122%,117%,101%,94.1%,91.8%,103%,104%
O=C(Nc1cccc(-n2cc(-c3ccncc3)c(-c3ccc(O)c(Cl)c3)n2)c1)c1ccc(N2CCOCC2)c(C(F)(F)F)c1,30.7%,37.8%,69.3%,64.2%,64.8%,60.4%,33.5%,43.1%,36.4%,47.2%,53.9%,36.3%,24.6%,26.7%,23.6%,14.9%
Cc1cc(Cl)nc(N(CCCNc2ccnc3cc(Cl)ccc23)Cc2cccs2)n1,7.5% (active),31.8%,11%,46.3%,6.77% (active),25.9%,48.6%,0.179% (active),-2.57% (active),24.7%,3.55% (active),11.8%,10.7%,3.08% (active),0.165% (active),12.8%
CSc1cc(SC)ncn1,105%,105%,113%,104%,116%,124%,115%,118%,105%,104%,115%,103%,97.8%,102%,111%,108%
COc1ccc(-c2nc(-c3nc4ccc(OC)cc4[nH]3)cc3c2[nH]c2ccccc23)cc1,17.5%,90%,52.8%,99.2%,21.1%,51.9%,18.8%,32.9%,25.5%,39.8%,39.2%,40.6%,31.8%,21.3%,57.4%,20.4%
COc1ccc(Nc2nc3ccc(NC(=O)NC4CCCCC4)cc3[nH]c2=O)cc1,91.4%,104%,113%,96.1%,94.1%,112%,69.6%,103%,92.8%,87.7%,105%,108%,83%,102%,104%,87.1%
Nc1ncn([C@@H]2O[C@H](CO)[C@@H](O)[C@H]2O)c(=O)n1,22.4%,56.8%,34.1%,17.4%,18.5%,22.7%,23.7%,29.1%,26.6%,16.3%,16.6%,35.6%,23.5%,-31.5% (active),11.7%,16.6%
CCn1cc(C(=O)O)c(=O)c2cnc(N3CCCC3)nc21,101%,103%,105%,108%,103%,119%,99.9%,102%,99.1%,104%,94.2%,106%,103%,96.9%,107%,108%
Clc1ccc(Nc2ccnc(NCCNc3ccnc4cc(Cl)ccc34)n2)cc1,16.9%,61.4%,24.9%,60%,-8.25% (active),57.8%,-25% (active),44.8%,-60.2% (active),40.8%,-90% (active),-10.5% (active),-74.6% (active),-71.3% (active),-89% (active),33.7%
COc1ccc(NC(=O)CSc2nc3ccccc3c(=O)n2CCc2ccccc2)cc1,60.7%,101%,97%,75.5%,82.3%,90.4%,51.2%,85.2%,93.3%,91.8%,90.5%,89.1%,89.9%,87.6%,106%,84.4%
Cc1ccc(-c2n[nH]c(=O)c3noc(-c4ccc(C)cc4)c23)cc1,43.3%,66.2%,59.4%,21.4%,53.5%,-13.3% (active),21.9%,32.5%,28.6%,,-13.3% (active),28%,20.2%,32.2%,70.3%,35.9%
Nc1ncnc2[nH]c(=O)[nH]c12,93.3%,87.9%,96.7%,110%,113%,98.4%,144%,107%,94.2%,122%,96.4%,110%,100%,91.3%,111%,99.8%
O=C(NC(Cc1ccc(O)cc1)C(=O)N=Nc1c(O)[nH]c2ccccc12)c1ccccc1 (centres undefined),93.9%,110%,95.7%,103%,108%,103%,101%,98.7%,107%,102%,103%,96.4%,103%,99.3%,,99.2%
CCOC(=O)C(CSC(c1ccccc1)(c1ccccc1)c1ccccc1)NC(=O)C(CSC(c1ccccc1)(c1ccccc1)c1ccccc1)NC(c1ccccc1)(c1ccccc1)c1ccccc1 (centres undefined),95.6%,106%,105%,109%,115%,119%,99.5%,109%,108%,109%,86.1%,104%,95%,108%,113%,111%
O=c1oc2cc(OS(=O)(=O)c3ccccc3)ccc2c2c1CCCCC2,60.4%,83%,53.7%,84.3%,83.4%,81.5%,75.6%,56%,24.8%,59.9%,64.7%,44.2%,49.7%,29%,59.1%,41.1%
CC1(O)CCC2CC3OC3(C)CCC3OC3(C)CCC1C2(C)C (centres undefined),83%,109%,109%,104%,89.5%,69.4%,89.4%,109%,104%,,107%,99.6%,103%,100%,,111%

SMILES,growth (OVCAR-8 ovarian),growth (OVCAR-5 ovarian),growth (OVCAR-4 ovarian),growth (SK-OV-3 ovarian),growth (IGROV1 ovarian),growth (OVCAR-3 ovarian),growth (HS 578T breast),growth (NCI/ADR-RES ovarian),growth (T-47D breast),growth (BT-549 breast),growth (MDA-MB-435 melanoma),growth (SW-620 colon),growth (MCF7 breast),growth (HCT-116 colon),growth (HCC-2998 colon),growth (KM12 colon)
O=C(Nc1cccc(-n2cc(-c3ccncc3)c(-c3ccc(O)c(Cl)c3)n2)c1)c1cccc(C(F)(F)F)c1,18.4%,89.4%,51.2%,71.2%,51.6%,45.1%,41.2%,35.1%,15%,43.9%,33.7%,26.1%,13.9%,21.7%,25.7%,20.2%
CCOC(=O)C(NC(=O)C(Cl)Cl)C(O)c1ccccc1 (centres undefined),102%,102%,110%,116%,77.7%,109%,120%,108%,107%,112%,94.9%,100%,94.8%,85.3%,110%,110%
O=C(Nc1ccc(Cl)cc1)N1NC(c2ccc(Cl)cc2)C=C1c1ccccc1 (centres undefined),97%,124%,91.5%,97%,95.3%,103%,123%,115%,94%,102%,103%,110%,89.6%,104%,97.5%,96.3%
CC1CN(Cc2ccccc2)C(=O)NC1=O (centres undefined),103%,115%,123%,111%,124%,135%,108%,107%,97.2%,103%,110%,110%,94.8%,106%,110%,113%
O=C(O)CCCCSc1ncnc2nc[nH]c12,98.3%,102%,116%,92.9%,97.5%,100%,122%,107%,97.2%,106%,99.3%,109%,99.2%,103%,108%,102%
O=c1c2ccccc2nc(SCCN2CCCCC2)n1CCc1ccccc1,95.9%,88.7%,86.7%,92.6%,78.7%,94.1%,93.9%,87.6%,65.5%,86.3%,95.9%,89.9%,63.3%,74%,97.9%,94.2%
CCOC(=O)N1C=CC2C=CC1C1C=CC=CC2N1C(=O)OCC (centres undefined),96.5%,95%,97.8%,97%,97.8%,100%,87.5%,95.3%,98.9%,89.4%,3.79% (active),82%,76.8%,94.7%,82.1%,84.9%
CC(=O)N1N=C(c2ccc(Cl)cc2)CC1c1sc(Cl)nc1Cl (centres undefined),78%,96.9%,66.4%,,,75.6%,98.2%,80.7%,75.1%,89.9%,89.2%,102%,85.9%,75.9%,94.8%,93.5%
O=C(O)CN1C(=O)c2cccc3cccc(c23)C1=O,98.8%,105%,100%,94%,111%,118%,108%,102%,,104%,104%,106%,87.4%,,103%,107%
COc1ccc(OC)c(/C=C/c2nnc(Nc3ccc(Cl)cc3)o2)c1,66.7%,103%,-16% (active),32.9%,80.6%,32.1%,6.91% (active),,-4.56% (active),97.4%,69.8%,66.7%,74.5%,21.9%,55.4%,86.5%
COc1ccc2c(c1)[n+]([O-])c(C#N)c(NC(=O)c1ccco1)[n+]2[O-],65.3%,111%,93.8%,91.2%,118%,113%,92.5%,111%,91.5%,,104%,108%,90.8%,,,105%
CCCCC/C=C/C(=O)CCc1ccc(O)c(OC)c1,88.6%,127%,,86.7%,,55.8%,104%,,73.3%,66.9%,19.4%,68.4%,1.77% (active),13.6%,21%,31.1%
Nc1ccc2cc(S(=O)(=O)O)cc(O)c2c1N=Nc1ccc(F)cc1,107%,99.5%,137%,103%,,117%,111%,99.3%,101%,102%,113%,104%,111%,93.4%,102%,107%
COc1cc(-c2cc(-c3cc4c([nH]c5ccccc54)c(-c4cc(OC)c(OC)c(OC)c4)n3)cc(-c3ccccc3)n2)cc(OC)c1OC,70.2%,88.6%,58.6%,90.7%,,72.3%,52.5%,42%,43.3%,66.6%,-1.18% (active),41.4%,44%,,72.8%,60%
Clc1cc2c(c(CSc3nc4ccccc4n4cccc34)c1)OCOC2,59.3%,87.2%,3.98% (active),74.9%,,72.2%,91.8%,89.5%,2.37% (active),81.2%,92.2%,94.4%,8.11% (active),80%,85.4%,88.4%
O=C1C(=O)c2ccccc2C(O)=C1CCCc1ccc(C2CCCCCC2)cc1,46.8%,82.6%,20.9%,48.8%,21%,51.5%,115%,,29%,58.2%,33.9%,32.9%,25.5%,24.6%,8.94% (active),37.8%
O=C1CC[C@@H]2CCCC[C@@H]2C1,109%,101%,,99.4%,105%,132%,110%,110%,93.5%,136%,103%,108%,97.2%,104%,112%,112%
O=C1c2ccc3c4c(ccc(c24)C(=O)N1CCNCc1ccccc1)C(=O)N(CCNCc1ccccc1)C3=O,2.34% (active),132%,-97.8% (active),109%,-75.7% (active),-62.6% (active),102%,,-27.2% (active),-21.3% (active),-75.6% (active),3.88% (active),-45.4% (active),-18% (active),-92.2% (active),-43.3% (active)
CN(C)c1ccc(-c2cc(-c3cccc(NS(C)(=O)=O)c3)nc(N)c2C#N)cc1,30%,52%,45.7%,15.1%,80.4%,-48.2% (active),15.3%,,80.4%,30.8%,-25.9% (active),24.3%,16.1%,5.65% (active),-41.9% (active),-14.3% (active)
